Records with an inconclusive call do not appear. Calls of active or inactive are those of the source. Calls come from the whole dose curve; as a rule, active = well fitted curve in the direction sought with a large enough effect; inconclusive = small, poorly fitted or top-dose-only effect, or another doubt; inactive = no such curve, though single readings can be large; an effect the other way counts as inactive or inconclusive.
Key:
[1] = target: Beta-2 adrenergic receptor (Homo sapiens) (UniProt P07550); assay: qHTS validation assay of beta-arrestin-biased ligands of beta2-adrenergic receptor (AID 485366); conditions: cell-based beta-arrestin recruitment to ADRB2, qHTS; series mostly up to 46.1 µM
Summary of the method: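 qHTS, Tango cells, 1500 cells/well, DMEM + 1% FBS. Cpd 18 hr at 37 degrees C. Luciferin/ATP/CoA detection mix, 15 min RT, luminescence read. %Activity from corrected signal; CRC fit, curve class.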

[2] = target: ATP-dependent 6-phosphofructokinase (Trypanosoma brucei brucei) (UniProt O15648); assay: qHTS Validation Assay to Find Inhibitors of T. brucei phosphofructokinase (AID 485368); conditions: T. brucei PFK enzyme assay, qHTS 7-point titration; series mostly up to 57.5 µM
Summary of the method: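 Luminescent ADP detection measures PFK turnover of fructose-6-phosphate (0.5 mM) with ATP (0.1 mM) at pH 8.0. Reaction runs 45 min at room temperature with 1.25 nM enzyme; inhibitors tested as titrations up to 57 uM.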

[3] = Quantitative high throughput screen for delayed death inhibitors of the malarial parasite plastid, 96 hour incubation (AID 488745); conditions: Plasmodium falciparum growth; series mostly up to 28.7 µM;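 note: luciferase-expressing P. falciparum in erythrocytes at 2% hematocrit and 0.1% parasitemia; nearly all actives have a fitted effect of over 70% in size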
Summary of the method: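 Luciferase-expressing P. falciparum, infected RBCs 2% Hct/0.1% parasitemia (final); 96 h cpd exposure, 37 C, 5% CO2; RPMI 1640 + 0.5% Albumax, bicarbonate, gentamycin. Readout: luminescence loss = growth inhibition.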

[4] = Quantitative high throughput screen for delayed death inhibitors of the malarial parasite plastid, 48 hour incubation (AID 488752); conditions: Plasmodium falciparum growth; series mostly up to 28.7 µM; note: nearly all actives have a fitted effect of over 65% in size
Summary of the method: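 Luciferase-expressing P. falciparum in RBCs, 2% Hct, 0.1% parasitemia final; RPMI 1640 + 0.5% Albumax; 48 h, 37 C, 5% CO2; luminescence readout, signal drop = growth inhibition.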

[5] = target: Thioredoxin reductase 1, cytoplasmic (Rattus norvegicus) (UniProt O89049); assay: qHTS Assay for Substrates of Mammalian Selenoprotein Thioredoxin Reductase 1 (TrxR1) (AID 488772); conditions: purified TrxR1, NADPH consumption substrate assay; series mostly up to 57.1 µM;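 note: a drop in NADPH fluorescence below the no-compound background marks a TrxR1 substrate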
Summary of the method: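 In this dual-purpose format, potential substrates are identified from the first fluorescence read after selenite addition, not from the 8-minute delta. Rat enzyme is preincubated with NADPH and then with compound at ~22 deg C.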

[6] = target: Thioredoxin reductase 1, cytoplasmic (Rattus norvegicus) (UniProt O89049); assay: qHTS Assay for Inhibitors of Mammalian Selenoprotein Thioredoxin Reductase 1 (TrxR1) (AID 488773); conditions: purified TrxR1 enzyme activity; Potency: inhibition; series mostly up to 57.1 µM;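 note: drop in NADPH fluorescence over an 8 min run after selenite addition; nearly all actives have a fitted effect of over 40% in size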
Summary of the method: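 Inhibition is scored from the loss of NADPH fluorescence between first and last reads of an 8-min kinetic run. Selenite (400 uM) was the substrate, added after 15 min compound preincubation at room temperature.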

[7] = target: Flap endonuclease 1 (Homo sapiens) (UniProt P39748); assay: qHTS Validation Assay for the Inhibitors of Human Flap endonuclease 1 (FEN1) (AID 488816); conditions: FEN1 nuclease activity, fluorogenic DNA substrate; series mostly up to 57.1 µM
Summary of the method: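 qHTS format: compounds and 10 nM FEN1 incubated 15 min at room temperature before adding 50 nM substrate. Cleavage followed by reads at 0 and 15 min; normalized data fitted to a four-parameter Hill curve.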

[8] = target: M-phase phosphoprotein 8 (Homo sapiens) (UniProt Q99549); assay: qHTS Validation Assay for Inhibitors for MPP8 Chromodomain Interactions with Methylated Histone Tails (AID 488949); conditions: AlphaScreen MPP8 binding to H3K9me3 peptide; series mostly up to 57.1 µM;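 note: AlphaScreen signal from MPP8 chromodomain bound to biotinylated H3K9me3 peptide; top concentration of the series differs between compounds; nearly all actives have a fitted effect of over 55% in size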
Summary of the method: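 AlphaScreen read-out: streptavidin donor and nickel chelate acceptor beads (final 10 ug/mL), 30 min in the dark at RT. Complex of 50 nM MPP8 and 50 nM b-H3(1-18)K9me3 peptide had been exposed to compounds for 30 min beforehand.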

[9] = target: Methanococcus maripaludis chaperonin (MmCpn) (UniProt Q6LX38); assay: High-Throughput Screening for Modulators of Cytosolic Chaperonin Activity: MmCpn Primary Screen (AID 488978); conditions: Purified MmCpn ATPase activity, ADP HTRF detection, 10 min; series mostly up to 76.9 µM;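 note: 50 nM MmCpn enzyme hydrolysing 30 µM ATP at 37 °C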
Summary of the method: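 ADP formation read by HTRF Transcreener, 665/590 nm emission after 320 nm excitation. Enzyme: archaeal chaperonin at 50 nM final; substrate ATP 30 uM final; 10 min, 37C, after 5 min compound preincubation at RT.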

Measured: Potency

M-phase phosphoprotein 8 (Homo sapiens), sequence (Q99549 whole entry, looked up): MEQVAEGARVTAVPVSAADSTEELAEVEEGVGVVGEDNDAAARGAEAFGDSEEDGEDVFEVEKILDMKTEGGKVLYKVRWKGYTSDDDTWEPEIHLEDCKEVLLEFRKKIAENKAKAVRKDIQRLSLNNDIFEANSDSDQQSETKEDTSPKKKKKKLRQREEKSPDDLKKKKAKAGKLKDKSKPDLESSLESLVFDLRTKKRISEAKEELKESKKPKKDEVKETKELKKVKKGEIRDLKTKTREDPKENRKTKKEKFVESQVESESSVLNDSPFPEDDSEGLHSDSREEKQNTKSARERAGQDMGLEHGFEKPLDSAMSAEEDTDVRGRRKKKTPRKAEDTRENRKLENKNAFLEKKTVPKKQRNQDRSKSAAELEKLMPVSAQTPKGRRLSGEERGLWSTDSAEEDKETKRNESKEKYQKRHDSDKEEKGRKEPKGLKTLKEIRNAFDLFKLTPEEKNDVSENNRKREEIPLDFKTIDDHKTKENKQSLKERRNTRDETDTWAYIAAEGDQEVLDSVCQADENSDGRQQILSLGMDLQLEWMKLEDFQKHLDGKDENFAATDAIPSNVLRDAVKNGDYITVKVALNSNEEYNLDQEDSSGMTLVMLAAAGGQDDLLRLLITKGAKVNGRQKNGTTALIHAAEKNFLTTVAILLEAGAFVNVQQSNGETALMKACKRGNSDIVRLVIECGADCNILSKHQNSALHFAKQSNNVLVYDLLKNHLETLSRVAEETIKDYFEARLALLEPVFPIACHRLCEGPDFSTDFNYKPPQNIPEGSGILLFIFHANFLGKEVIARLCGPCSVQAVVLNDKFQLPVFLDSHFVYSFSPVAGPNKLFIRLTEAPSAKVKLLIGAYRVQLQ
Methanococcus maripaludis chaperonin (MmCpn), sequence (Q6LX38 1-543): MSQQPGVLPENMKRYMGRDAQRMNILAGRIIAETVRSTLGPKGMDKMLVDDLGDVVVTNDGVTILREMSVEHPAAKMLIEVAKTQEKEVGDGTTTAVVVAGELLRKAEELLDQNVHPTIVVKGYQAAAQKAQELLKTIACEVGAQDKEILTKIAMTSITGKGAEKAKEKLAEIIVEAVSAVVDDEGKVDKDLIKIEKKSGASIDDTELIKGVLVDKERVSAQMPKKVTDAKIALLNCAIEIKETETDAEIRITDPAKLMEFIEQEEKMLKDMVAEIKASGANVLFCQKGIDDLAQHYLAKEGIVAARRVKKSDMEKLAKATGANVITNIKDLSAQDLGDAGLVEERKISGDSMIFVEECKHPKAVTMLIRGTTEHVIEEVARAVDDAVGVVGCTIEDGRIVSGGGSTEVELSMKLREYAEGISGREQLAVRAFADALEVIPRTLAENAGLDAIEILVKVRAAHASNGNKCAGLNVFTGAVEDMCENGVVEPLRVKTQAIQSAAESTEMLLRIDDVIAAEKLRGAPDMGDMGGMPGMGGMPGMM
Thioredoxin reductase 1, cytoplasmic (Rattus norvegicus), sequence (O89049 whole entry, looked up): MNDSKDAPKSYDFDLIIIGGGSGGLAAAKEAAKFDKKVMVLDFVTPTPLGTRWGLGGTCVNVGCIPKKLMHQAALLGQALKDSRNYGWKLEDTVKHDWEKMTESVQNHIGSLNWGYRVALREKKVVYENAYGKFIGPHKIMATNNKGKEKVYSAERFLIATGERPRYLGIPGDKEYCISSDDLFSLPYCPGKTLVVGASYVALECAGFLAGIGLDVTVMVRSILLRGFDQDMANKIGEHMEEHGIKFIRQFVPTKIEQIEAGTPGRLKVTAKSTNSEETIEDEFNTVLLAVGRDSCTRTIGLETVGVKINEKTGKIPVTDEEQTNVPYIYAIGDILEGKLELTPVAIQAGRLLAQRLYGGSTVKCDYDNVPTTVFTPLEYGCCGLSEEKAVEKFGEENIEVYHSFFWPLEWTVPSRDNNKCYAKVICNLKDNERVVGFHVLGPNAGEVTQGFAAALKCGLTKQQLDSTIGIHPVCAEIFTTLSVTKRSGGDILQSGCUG
Beta-2 adrenergic receptor (Homo sapiens), sequence (P07550 whole entry, looked up): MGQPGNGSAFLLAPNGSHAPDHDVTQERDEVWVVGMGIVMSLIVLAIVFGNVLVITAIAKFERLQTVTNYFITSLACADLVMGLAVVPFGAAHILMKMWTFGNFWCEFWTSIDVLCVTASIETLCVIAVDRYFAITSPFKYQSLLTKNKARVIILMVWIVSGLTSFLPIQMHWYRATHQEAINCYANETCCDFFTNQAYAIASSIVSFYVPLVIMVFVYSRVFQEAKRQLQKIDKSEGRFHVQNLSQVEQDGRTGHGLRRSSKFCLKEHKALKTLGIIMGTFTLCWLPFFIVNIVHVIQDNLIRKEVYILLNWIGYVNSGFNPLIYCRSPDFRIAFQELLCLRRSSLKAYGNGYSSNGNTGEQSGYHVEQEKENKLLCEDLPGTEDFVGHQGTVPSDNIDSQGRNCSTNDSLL
Flap endonuclease 1 (Homo sapiens), sequence (P39748 whole entry, looked up): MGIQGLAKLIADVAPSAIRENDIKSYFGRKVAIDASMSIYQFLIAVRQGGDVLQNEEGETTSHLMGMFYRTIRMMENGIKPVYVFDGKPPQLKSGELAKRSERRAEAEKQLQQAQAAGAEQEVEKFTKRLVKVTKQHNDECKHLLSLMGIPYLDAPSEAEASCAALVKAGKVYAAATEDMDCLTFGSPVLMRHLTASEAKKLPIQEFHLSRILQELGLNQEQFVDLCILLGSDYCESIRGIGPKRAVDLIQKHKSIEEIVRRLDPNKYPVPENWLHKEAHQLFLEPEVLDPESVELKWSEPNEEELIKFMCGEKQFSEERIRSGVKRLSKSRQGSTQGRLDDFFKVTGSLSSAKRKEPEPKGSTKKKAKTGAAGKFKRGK
ATP-dependent 6-phosphofructokinase (Trypanosoma brucei brucei), sequence (O15648 whole entry, looked up): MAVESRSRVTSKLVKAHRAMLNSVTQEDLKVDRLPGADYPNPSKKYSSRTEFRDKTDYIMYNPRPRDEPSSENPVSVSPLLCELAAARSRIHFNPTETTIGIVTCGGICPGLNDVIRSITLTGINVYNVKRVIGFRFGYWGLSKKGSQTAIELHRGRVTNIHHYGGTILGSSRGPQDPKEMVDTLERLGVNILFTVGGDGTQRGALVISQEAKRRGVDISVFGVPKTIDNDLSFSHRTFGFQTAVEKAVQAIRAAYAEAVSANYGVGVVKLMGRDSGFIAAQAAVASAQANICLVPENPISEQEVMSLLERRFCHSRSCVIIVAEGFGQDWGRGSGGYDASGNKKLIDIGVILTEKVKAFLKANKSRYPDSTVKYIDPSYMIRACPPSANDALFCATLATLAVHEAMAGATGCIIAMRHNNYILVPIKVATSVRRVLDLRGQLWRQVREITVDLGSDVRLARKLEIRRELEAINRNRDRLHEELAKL

CCCn1cnc2c1c(=O)n(CCCCC(C)=O)c(=O)n2C
inactive: all assays above

CC1=C(/C=C/C(C)=C/C=C/C(C)=C/C(=O)O)C(C)(C)CCC1
inactive: [1] | [5] | [7] | [8] | [9]

CN(C)CCC=C1c2ccccc2CCc2ccccc21
not listed: [4] | [8]
inactive: all other assays above

Reference: PubChem BioAssay (NCATS)
